Assay [1] can be described thus: qHTS for Activators of Parkin Expression: LOPAC Validation Assay (NLuc Reporter) (AID 720572;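 further: 0% = DMSO and 100% = positive control compound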). Summed up: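 Parkin promoter-driven FLuc/NLuc neuronal reporter cells; 24 h plating, 7-pt dose response, 24 h at 37 C/5% CO2; FLuc then NanoLuc reagent, 10 min each, luminescence; DMSO/positive control normalized.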
Assay [2] concerns the target T1, Hexokinase-4 (Homo sapiens) + Glucokinase regulatory protein (Homo sapiens) (UniProt P35557+Q14397). Briefly: qHTS assay for inhibitors of recombinant human GCK-GKRP interaction: Diaphorase-coupled assay (AID 743205). A digest of the protocol:
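GST-GCK (10 nM) with FLAG-GKRP (10 nM), 5 mM glucose and 0.4 mM ATP in pH 7.6 Hepes; compounds preincubated 20 min with substrate. G6PDH/diaphorase coupling converts resazurin to resorufin, read kinetically (ex 525/em 590 nm) for 30 min.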

The target in assay [3] is T1, Hexokinase-4 (Homo sapiens) + Glucokinase regulatory protein (Homo sapiens). Nature of the assay: qHTS assay for inhibitors of recombinant human GCK-GKRP interaction: ADP-Glo assay (AID 743206).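 Further: plate controls were DMSO plus enzyme for no effect and no enzyme for full effect.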 A digest of the protocol:
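GST-GCK and FLAG-GKRP (15 nM each in the dispensed mix, with 2 uM S6P) react with 0.4 mM ATP and 5 mM glucose (final) in Hepes pH 7.6 for 60 min at room temperature. ADP is measured by ADP-Glo luminescence.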

Assay [4] in a line: qHTS Assay for Identifying Gametocytocidal Compounds (AID 743244). Further: potency means the concentration at half of the fitted maximal effect. As to conditions: P. falciparum 3D7 stage III-V gametocytes, alamarBlue, 72 h; max response: stronger effect = lower value. A digest of the protocol: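 Viability read-out was resazurin reduction (alamarBlue, 24 h) measured at Ex 525/Em 598 nm. Beforehand, late-stage (III-V) 3D7 P. falciparum gametocytes at 20,000 cells/well were incubated with compound 72 h at 37C under 5% CO2.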

A short description of assay [5]: Natriuretic polypeptide receptor (hNpr1) antagonism - Pilot counterscreen GloSensor control cell line (AID 1347045; calls by dose curve; further: potency means the concentration at half of the fitted maximal effect). A digest of the protocol:
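HEK293 cells carrying the GloSensor cGMP sensor (GIP/pGS-40F) were loaded with 2% GloSensor reagent for 2 h, exposed to compounds for 30 min, and then stimulated with 50 uM sodium nitroprusside for 20 min at room temperature.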

In assay [6] the target is T2, Tyrosine-protein phosphatase non-receptor type substrate 1 (Homo sapiens) + Leukocyte surface antigen CD47 (Homo sapiens) (UniProt P78324+Q08722). Nature of the assay: CD47-SIRPalpha protein protein interaction - LANCE assay qHTS validation (AID 1347057; active means well fitted curve in the direction sought with a large enough effect in the signal ratio, with a control signal flat, not every such curve was filed as active; the % refers to the signal ratio; further: series mostly up to about 38 µM; 0% is about no effect). A digest of the protocol: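 First, His-tagged CD47 and Eu-labelled anti-His antibody met the compound for 30 min; next, site-specifically biotinylated SIRPalpha was added for 30 min; finally streptavidin-APC was added before reading the TR-FRET ratio.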

Assay [7] concerns the target T2, Tyrosine-protein phosphatase non-receptor type substrate 1 (Homo sapiens) + Leukocyte surface antigen CD47 (Homo sapiens). Briefly: CD47-SIRPalpha protein protein interaction - HTRF assay qHTS validation (AID 1347058; active means well fitted curve in the direction sought with a large enough effect in the signal ratio, not every such curve was filed as active; the % refers to the signal ratio;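 further: recombinant soluble extracellular CD47 with His tag and biotinylated SIRPalpha domains; series mostly up to about 38 µM; 0% is about no effect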). Summed up: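 TR-FRET read (Ch1/Ch2 ratio) of soluble extracellular CD47 and Avi-biotinylated SIRPalpha domains in PBS pH 7.4 with 0.05% IGEPAL; 7-point compound titration. Sequential 30 min room-temperature steps; non-biotinylated SIRPalpha as control inhibitor.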

The target is the same in assay [8]. Briefly: CD47-SIRPalpha protein protein interaction - Alpha assay qHTS validation (AID 1347059).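 Further: bead proximity luminescence from CD47 binding SIRPalpha after compound preincubation with SIRPalpha; on the % scale 0 is the no-effect control and ±100 the full control effect.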 A digest of the protocol:
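Binding is measured by AlphaScreen proximity: Ni-NTA acceptor beads capture His-CD47, streptavidin donor beads capture biotin-SIRPalpha. Each of three additions (SIRPalpha with compound, CD47, beads) incubates 30 min at room temperature protected from light.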

Assay [9] deals with Parathyroid hormone/parathyroid hormone-related peptide receptor (Homo sapiens) (UniProt Q03431). Nature of the assay: qHTS for PTHR1 Agonists: Optimization Screen against the NCGC LOPAC library (AID 1347079).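 Further: GloSensor cAMP luminescence in HEK-293 GP2 cells expressing human PTHR1 with IBMX; 0% is about no effect.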 Summed up:
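Compounds were tested across a qHTS titration. PTHR1-expressing GP2 cells report cAMP rises via GloSensor luminescence after 1 hr compound exposure at 37C with IBMX present.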

Assay [10] addresses Lysine-specific demethylase 5B (Homo sapiens) (UniProt Q9UGL1). Briefly: Optimization screen for KDM5B Histone Demethylases FDH coupled qHTS against the LOPAC library (AID 1347166). Further: 0% is about no effect. Summed up: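 KDM5BDeltaAP (200nM final) preincubated 10 min with compound, then 12.5uM H3K4Me3, 25uM a-ketoglutarate, ascorbate, Fe(II), NAD+ and FDH added; 50mM HEPES pH 7.5, 0.01% Tween-20. NADH fluorescence (340/450 nm) change over 30 min, room temperature.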

Assay [11] can be described thus: qHTS for inhibitors of adenylyl cyclases using a fission yeast platform: a pilot screen against the NCATS LOPAC library (AID 1347410).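 Further: plate controls were DMSO vehicle for no effect and DPI positive control for full effect.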 A digest of the protocol: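 S. pombe CHP2027 (AC9-GNAS-PDE4D2) carrying a PKA-repressed fbp1-GFP reporter was exposed to LOPAC compounds (final up to 57 µM) for 18 h at 30C in the dark, in EMM with histidine, lysine and uracil; GFP gain-of-signal read by laser scanning cytometry.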

The nature of assay [12]: Validation qHTS assay for inhibitors of Activation Induced Cytidine Deaminase (AID): UDG Counterscreen signal (AID 1347427). Further: 0% is about no effect. A digest of the protocol: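 Counterscreen read of UDG activity (2 U/mL, 4/3x) in the FRET deamination format with AID (1 uM, 4/3x), DJC20/DJC23 substrates (250 nM, 4x), 4 h at room temperature. NaOH stop, fluorescence at 560 ex/665 em.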
Assay [13] addresses Single-stranded DNA cytosine deaminase (Homo sapiens) (UniProt Q9GZX7). Nature of the assay: Validation qHTS assay for inhibitors of Activation Induced Cytidine Deaminase (AID): AID signal (AID 1347429). Further: on the % scale 0 is the no-effect control and ±100 the full control effect. Summed up:
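AID and UDG were combined and compounds added at final up to 114 uM, then DJC20/DJC23 FRET substrate was added for 4 hr at room temperature. NaOH was then added for 30 min before fluorescence was read at 540/590 nm.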

Assay [14] can be described thus: Primary qHTS for inhibitors of La Crosse Virus (LACV) - induced cell death in SH-SY5Y cells (AID 1508616).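 Further: top concentration of the series differs between compounds; 0% = infected DMSO wells and 100% = uninfected DMSO wells; higher means more rescue of cells from virus-induced death.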 A digest of the protocol: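 Luminescent ATP readout (ATPLite 1step, 5 min room temperature) measured rescue from LACV-induced death after 6 days of infection at 0.01 MOI; normalized to infected DMSO wells and uninfected DMSO wells.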
The target of assay [15] is Calcium and integrin-binding protein 1 (Homo sapiens) (UniProt Q99828). Nature of the assay: Validation qHTS for Identification of Calcium Integrin Binding protein 1 (CIB1) Competitor (AID 1508618). Further: on the % scale 0 is the no-effect control and ±100 the full control effect. Summed up:
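CIB1-GST (1 uM final) in 5 mM HEPES pH 7.4, 125 mM NaCl, 5 mM CaCl2, 0.01% Tween20 was preincubated 15 min at room temperature with compound (up to 114 uM), then FITC-alphaIIb peptide (100 nM) added for 15 min; fluorescence polarization read.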

Assay [16] is described as follows: Counterscreen qHTS for small molecule stabilizers of the endoplasmic reticulum resident proteome: GLuc-NoTag assay (AID 1508627).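 Further: SH-SY5Y cells given compound then 100 nM thapsigargin to empty ER calcium; series mostly up to about 76 µM; 0% = thapsigargin alone and -100% = DMSO vehicle control.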 Summed up:
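Luminescence of Gaussia luciferase secreted into the medium (coelenterazine, 0.07x final, unlysed cells) was the read-out. Human SH-SY5Y neuroblastoma cells constitutively secreting untagged GLuc received compound for 19 h, then 100 nM thapsigargin for 4 h.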

Assay [17] in a line: Cell Viability qHTS for small molecule stabilizers of the endoplasmic reticulum resident proteome (AID 1508629).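 Further: human SH-SY5Y neuroblastoma cells carrying the GLuc-SERCaMP reporter; compound exposure about 46 h in total before the viability read; on the % scale 0 is the no-effect control and ±100 the full control effect.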 The note with it: cell viability counter-screen, 100 nM thapsigargin for final 4 h.
A further assay addresses Papain (Carica papaya) (UniProt P00784). Nature of the assay: Primary qHTS assay for inhibitors of the protease papain (AID 1645873).
Assay [18] concerns the target Metallo-beta-lactamase type 2 (Klebsiella pneumoniae) (UniProt C7C422). Nature of the assay: qHTS to identify inhibitors of the New Delhi Metallo-beta-lactamase (NDM): assay validation screen against the NCATS LOPAC Collection (AID 1794843). A digest of the protocol:
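NDM-1 at 2 nM final in 50 mM HEPES pH 7.0 with 1 uM ZnSO4 and 0.01% Tween20 was preincubated with library compounds in DMSO. Nitrocefin (50 uM stock) was then added, and absorbance at 485 nm was read at the kinetic plateau.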

Assay [19] deals with Phospholipid hydroperoxide glutathione peroxidase GPX4 (Homo sapiens) (UniProt P36969). Briefly: Primary qHTS Assay for Inhibitors of Recombinant Selenoprotein Glutathione Peroxidase 4 (GPX4) (AID 1845192). Further: series mostly up to about 50 µM; on the % scale 0 is the no-effect control and ±100 the full control effect; nearly all actives have a fitted effect of over 65% in size. The note with it: outcome: dose series up to 50 µM unless noted. Summed up: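 NADPH consumption, followed by fluorescence at 340/450 nm between 0 and 15 min, reports GPX4 activity via coupled glutathione reductase (100 nM). Enzyme 200 nM was pre-exposed to compound 30 min; 0.5 mM cumene hydroperoxide and 1 mM GSH served as substrates.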

This passage reports outcome, Potency and max response results from PubChem BioAssay (NCATS).

Values without a mark were called inactive. Inconclusive results are not listed. The source made the active and inactive calls. Unless noted, the call rests on the fitted dose curve; in most records, active means well fitted curve in the direction sought with a large enough effect; inconclusive means small, poorly fitted or top-dose-only effect, or another doubt; inactive means no such curve, though single readings can be large; an effect the other way counts as inactive or inconclusive.

T2 sequence (P78324 whole entry, looked up): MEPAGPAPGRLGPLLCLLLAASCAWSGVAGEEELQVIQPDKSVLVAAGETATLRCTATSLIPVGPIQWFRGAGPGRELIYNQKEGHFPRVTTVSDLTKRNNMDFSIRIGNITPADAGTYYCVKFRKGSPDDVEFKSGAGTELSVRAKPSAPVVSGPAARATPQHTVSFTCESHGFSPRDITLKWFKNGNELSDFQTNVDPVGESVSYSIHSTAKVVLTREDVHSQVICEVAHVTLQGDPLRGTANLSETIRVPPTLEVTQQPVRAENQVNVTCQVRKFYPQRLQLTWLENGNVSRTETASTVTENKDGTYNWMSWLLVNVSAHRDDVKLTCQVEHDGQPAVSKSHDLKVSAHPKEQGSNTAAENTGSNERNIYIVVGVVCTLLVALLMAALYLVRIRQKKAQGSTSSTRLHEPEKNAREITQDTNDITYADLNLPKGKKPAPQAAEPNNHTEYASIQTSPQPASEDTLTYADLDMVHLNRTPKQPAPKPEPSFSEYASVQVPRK
T2 sequence (Q08722 whole entry, looked up): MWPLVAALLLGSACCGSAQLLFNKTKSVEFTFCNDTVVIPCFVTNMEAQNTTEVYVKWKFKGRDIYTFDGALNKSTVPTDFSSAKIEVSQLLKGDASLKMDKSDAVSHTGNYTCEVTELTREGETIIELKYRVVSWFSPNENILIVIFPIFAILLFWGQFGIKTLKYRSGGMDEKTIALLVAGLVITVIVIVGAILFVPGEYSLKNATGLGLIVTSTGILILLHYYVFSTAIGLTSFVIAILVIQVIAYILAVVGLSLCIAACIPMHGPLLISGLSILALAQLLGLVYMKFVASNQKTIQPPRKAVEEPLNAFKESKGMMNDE
T1 sequence (P35557 whole entry, looked up): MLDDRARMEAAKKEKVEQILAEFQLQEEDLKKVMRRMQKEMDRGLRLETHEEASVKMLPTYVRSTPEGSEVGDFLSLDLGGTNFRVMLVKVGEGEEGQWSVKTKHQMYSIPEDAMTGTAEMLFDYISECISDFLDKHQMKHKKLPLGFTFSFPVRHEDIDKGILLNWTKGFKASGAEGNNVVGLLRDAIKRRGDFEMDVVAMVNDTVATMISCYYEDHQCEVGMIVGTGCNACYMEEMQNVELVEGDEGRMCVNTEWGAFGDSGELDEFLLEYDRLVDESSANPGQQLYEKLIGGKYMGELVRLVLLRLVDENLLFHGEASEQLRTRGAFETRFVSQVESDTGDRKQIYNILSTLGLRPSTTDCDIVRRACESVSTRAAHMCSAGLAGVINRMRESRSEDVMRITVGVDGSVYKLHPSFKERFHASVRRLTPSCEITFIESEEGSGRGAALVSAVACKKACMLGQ
T1 sequence (Q14397 whole entry, looked up): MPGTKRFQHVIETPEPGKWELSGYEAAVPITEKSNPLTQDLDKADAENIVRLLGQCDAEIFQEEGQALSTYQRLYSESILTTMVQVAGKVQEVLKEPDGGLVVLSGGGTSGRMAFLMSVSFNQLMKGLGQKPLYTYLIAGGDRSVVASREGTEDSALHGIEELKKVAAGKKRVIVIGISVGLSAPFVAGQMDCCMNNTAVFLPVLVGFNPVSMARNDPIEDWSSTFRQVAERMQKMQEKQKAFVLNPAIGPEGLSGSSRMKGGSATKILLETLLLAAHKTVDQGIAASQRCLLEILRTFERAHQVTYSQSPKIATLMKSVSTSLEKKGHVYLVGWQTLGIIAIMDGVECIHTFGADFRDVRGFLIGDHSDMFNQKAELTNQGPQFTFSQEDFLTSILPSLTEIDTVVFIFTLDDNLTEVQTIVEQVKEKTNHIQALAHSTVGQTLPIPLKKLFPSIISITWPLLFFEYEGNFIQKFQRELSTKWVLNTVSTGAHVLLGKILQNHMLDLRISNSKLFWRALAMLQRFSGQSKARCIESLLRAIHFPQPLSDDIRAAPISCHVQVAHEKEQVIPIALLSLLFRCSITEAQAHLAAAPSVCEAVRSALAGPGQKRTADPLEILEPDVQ
Chain of Parathyroid hormone/parathyroid hormone-related peptide receptor (Homo sapiens) (Q03431 whole entry, looked up): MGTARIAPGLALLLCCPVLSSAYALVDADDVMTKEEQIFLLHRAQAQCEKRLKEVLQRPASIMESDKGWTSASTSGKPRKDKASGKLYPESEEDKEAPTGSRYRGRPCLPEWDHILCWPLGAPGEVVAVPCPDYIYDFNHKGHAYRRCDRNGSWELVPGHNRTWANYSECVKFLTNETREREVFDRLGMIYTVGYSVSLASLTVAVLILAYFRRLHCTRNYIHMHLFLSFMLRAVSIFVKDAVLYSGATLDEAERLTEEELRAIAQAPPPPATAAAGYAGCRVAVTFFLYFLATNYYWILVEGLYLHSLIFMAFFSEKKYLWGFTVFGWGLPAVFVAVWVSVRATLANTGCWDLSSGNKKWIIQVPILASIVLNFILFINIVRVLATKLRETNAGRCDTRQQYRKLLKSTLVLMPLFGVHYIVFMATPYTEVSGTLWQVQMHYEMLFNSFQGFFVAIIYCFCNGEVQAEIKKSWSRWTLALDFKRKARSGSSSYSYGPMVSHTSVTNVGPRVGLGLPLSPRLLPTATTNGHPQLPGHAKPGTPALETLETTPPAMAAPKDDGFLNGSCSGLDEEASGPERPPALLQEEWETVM
Chain of Phospholipid hydroperoxide glutathione peroxidase GPX4 (Homo sapiens) (P36969 whole entry, looked up): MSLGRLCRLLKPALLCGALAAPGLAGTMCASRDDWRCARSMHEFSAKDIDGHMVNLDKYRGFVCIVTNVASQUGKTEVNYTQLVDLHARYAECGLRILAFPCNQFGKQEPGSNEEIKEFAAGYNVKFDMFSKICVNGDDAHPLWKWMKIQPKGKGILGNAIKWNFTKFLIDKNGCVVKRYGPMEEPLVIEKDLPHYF
Chain of Calcium and integrin-binding protein 1 (Homo sapiens) (Q99828 whole entry, looked up): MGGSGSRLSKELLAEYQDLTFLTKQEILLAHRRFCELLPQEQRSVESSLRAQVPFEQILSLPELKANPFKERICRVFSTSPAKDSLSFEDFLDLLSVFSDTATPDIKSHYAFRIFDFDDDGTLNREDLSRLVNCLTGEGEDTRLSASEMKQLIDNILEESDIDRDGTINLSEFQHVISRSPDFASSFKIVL
Chain of Single-stranded DNA cytosine deaminase (Homo sapiens) (Q9GZX7 whole entry, looked up): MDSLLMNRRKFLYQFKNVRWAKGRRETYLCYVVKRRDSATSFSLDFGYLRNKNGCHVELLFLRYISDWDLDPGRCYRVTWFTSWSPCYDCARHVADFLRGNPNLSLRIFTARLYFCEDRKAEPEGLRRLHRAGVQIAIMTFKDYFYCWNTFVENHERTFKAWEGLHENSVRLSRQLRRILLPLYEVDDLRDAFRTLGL
Chain of Metallo-beta-lactamase type 2 (Klebsiella pneumoniae) (C7C422 whole entry, looked up): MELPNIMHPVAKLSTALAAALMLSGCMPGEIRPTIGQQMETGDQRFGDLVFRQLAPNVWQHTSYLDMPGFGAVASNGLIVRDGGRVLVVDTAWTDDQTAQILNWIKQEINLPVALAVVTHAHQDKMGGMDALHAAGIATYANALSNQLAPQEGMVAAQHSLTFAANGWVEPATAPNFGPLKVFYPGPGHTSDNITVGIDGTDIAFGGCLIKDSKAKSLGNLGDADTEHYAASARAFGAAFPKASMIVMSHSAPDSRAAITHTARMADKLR
Chain of Lysine-specific demethylase 5B (Homo sapiens) (Q9UGL1 whole entry, looked up): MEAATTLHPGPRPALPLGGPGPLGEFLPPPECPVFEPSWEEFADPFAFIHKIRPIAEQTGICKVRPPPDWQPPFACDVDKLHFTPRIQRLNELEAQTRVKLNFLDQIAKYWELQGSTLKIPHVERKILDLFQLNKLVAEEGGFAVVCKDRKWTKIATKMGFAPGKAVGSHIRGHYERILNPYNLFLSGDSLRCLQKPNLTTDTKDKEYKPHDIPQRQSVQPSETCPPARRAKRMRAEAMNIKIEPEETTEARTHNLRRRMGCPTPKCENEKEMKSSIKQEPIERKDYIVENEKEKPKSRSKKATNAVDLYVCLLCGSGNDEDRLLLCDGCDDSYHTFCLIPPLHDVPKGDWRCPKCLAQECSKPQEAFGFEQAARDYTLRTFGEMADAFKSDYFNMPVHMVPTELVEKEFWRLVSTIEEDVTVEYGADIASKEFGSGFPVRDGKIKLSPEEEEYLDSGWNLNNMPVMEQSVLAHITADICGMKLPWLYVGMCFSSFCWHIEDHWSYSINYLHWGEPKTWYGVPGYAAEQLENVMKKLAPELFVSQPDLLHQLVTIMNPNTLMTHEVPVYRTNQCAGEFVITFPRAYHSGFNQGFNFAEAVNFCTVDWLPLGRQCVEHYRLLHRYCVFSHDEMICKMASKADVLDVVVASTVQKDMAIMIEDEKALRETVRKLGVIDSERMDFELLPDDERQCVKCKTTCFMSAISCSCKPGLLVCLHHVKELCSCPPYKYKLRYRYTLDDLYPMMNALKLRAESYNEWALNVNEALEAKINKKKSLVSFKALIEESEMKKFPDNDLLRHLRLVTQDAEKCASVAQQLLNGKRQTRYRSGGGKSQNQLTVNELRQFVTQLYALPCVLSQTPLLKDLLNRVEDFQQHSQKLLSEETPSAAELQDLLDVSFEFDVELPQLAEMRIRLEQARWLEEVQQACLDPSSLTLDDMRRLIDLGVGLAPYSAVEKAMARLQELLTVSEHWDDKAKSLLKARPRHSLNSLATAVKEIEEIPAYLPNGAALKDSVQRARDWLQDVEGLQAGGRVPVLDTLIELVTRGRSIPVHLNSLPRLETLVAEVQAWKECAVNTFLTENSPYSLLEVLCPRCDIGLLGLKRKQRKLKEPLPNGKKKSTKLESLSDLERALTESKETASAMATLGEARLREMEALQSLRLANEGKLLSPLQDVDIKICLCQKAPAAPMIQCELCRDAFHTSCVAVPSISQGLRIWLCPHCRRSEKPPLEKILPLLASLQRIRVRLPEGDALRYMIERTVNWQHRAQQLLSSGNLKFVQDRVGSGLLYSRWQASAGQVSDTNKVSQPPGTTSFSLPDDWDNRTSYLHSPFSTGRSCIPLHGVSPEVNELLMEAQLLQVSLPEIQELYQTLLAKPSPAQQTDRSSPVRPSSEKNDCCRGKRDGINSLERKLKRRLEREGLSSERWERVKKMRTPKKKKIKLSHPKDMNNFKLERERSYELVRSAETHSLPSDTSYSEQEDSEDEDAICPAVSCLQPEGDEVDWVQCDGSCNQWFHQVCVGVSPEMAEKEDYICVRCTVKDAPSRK

Consider `S=C(Nc1ccccc1)Nc1nccs1`, for which the compound was classed as inactive in assay [1], in assay [2], in assay [3], in assay [6], in [7] and in [9]. In addition, the compound was called inactive in assay [10], in assay [11], in assay [12], in assay [14] and in assay [15]. Besides, the Potency is 1.58 µM (active) in assay [4] and 13.1 µM (active) in assay [5]. For the same compound, the Potency result (in assay [8]; in assay [13]; in assay [16]; with Papain (Carica papaya); in assay [18]; in assay [19]) was “inactive” in each case. The max response in assay [17] was -3.94%.
